IL1B secr inh – blocks inflammasome-driven IL-1 beta release. THP-1 LPS/ATP IL-1B secretion, AlphaLISA, 16 h; active compounds read low. activity change, % at 57.5 µM. 4.7% of 360,000 active. AID 743279; in the data active = activity change below about -50%; inconclusive = mostly about -30% to -49%
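Secreted IL-1B measured by AlphaLISA bead assay after 16 h compound exposure of THP-1 cells; compounds (final up to 57.5 uM) added 1 h before LPS (250 ng/mL) and ATP (1.25 mM) stimulation; lower signal means less secretion.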
TGFb SMAD3 inh – blocks TGF-b signaling; HepG2 CAGA-GFP TGF-b/SMAD3 reporter, GFP fluorescence, 18 h; TGF-beta stimulated, 500 pg/mL final; Potency, µM (top dose mostly 46.1 µM), hits mostly inhibitors; 1.2% of 410,000 active; AID 588855; also: nearly all actives have a fitted effect of over 65% in size
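Inhibition was scored as loss of TGF-beta-induced (500 pg/mL final, 18 hours, 37 degrees C) GFP in HEPG2 cells carrying a CAGA-GFP reporter, in DMEM with 1% FBS. Well GFP was summed per cell; Activity was normalised to unstimulated and stimulated DMSO wells, then concentration-response fitting.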
DT40 TDP1 CPT – DT40-hTDP1 cell growth loss with CPT; chicken DT40 Tdp1-/-;hTDP1 cells + 20 nM CPT, ATP luminescence, 48 h; Potency, µM (titrated, usually from 46.2 µM), hits mostly inhibitors; 12% of 420,000 active; also: nearly all actives have a fitted effect of over 55% in size
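Chicken DT40 Tdp1-/- cells complemented with human TDP1, 400 cells/well, exposed to compounds plus 20 nM camptothecin for at least 48 h at 37 C; viability read as ATP content by CellTiter-Glo luminescence.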
TDP1 cell noCPT – qHTS for Inhibitors of human tyrosyl-DNA phosphodiesterase 1 (TDP1): qHTS in cells in absence of CPT; DT40 Tdp1-/- hTDP1 cells, no CPT, ATP luminescence, 48 h; Potency, µM (top dose mostly 46.2 µM), hits mostly inhibitors; 15% of 420,000 active; also: nearly all actives have a fitted effect of over 55% in size
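Camptothecin absent (DMSO only). Human TDP1-complemented DT40 knockout cells, 400 cells/well, 37 °C for minimum 48 hr; ATP measured via CellTiter-Glo, 30 min dark incubation, luminescence.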
HepG2 viability – counter-screen for TGF-b inhibitors: cytotoxicity in HepG2 cells; HepG2 CAGA-GFP viability, ATP luminescence, 18 h; Potency, µM (highest dose often 46.1 µM), hits mostly cytotoxic; 0.76% of 410,000 active
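CellTiter-Glo luminescence gave cytotoxicity after 18 hours at 37 degrees C. The cells were HepG2 CAGA-GFP in 1% FBS DMEM, stimulated with 500 pg/mL TGF-beta after compound addition. %Activity was normalised to no-cell wells (complete cell-killing) and DMSO (no toxicity), and curves were fitted and classified.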
TDP1 block – inhibitors of human tyrosyl-DNA phosphodiesterase TDP1 | Q9NUW8 | recombinant TDP1, AlphaScreen DNA substrate cleavage | Potency, µM (series often up to 130 µM), hits mostly inhibitors | 0.28% of 350,000 active; also: nearly all actives have a fitted effect of over 40% in size
Target sequence (Q9NUW8 whole entry, looked up): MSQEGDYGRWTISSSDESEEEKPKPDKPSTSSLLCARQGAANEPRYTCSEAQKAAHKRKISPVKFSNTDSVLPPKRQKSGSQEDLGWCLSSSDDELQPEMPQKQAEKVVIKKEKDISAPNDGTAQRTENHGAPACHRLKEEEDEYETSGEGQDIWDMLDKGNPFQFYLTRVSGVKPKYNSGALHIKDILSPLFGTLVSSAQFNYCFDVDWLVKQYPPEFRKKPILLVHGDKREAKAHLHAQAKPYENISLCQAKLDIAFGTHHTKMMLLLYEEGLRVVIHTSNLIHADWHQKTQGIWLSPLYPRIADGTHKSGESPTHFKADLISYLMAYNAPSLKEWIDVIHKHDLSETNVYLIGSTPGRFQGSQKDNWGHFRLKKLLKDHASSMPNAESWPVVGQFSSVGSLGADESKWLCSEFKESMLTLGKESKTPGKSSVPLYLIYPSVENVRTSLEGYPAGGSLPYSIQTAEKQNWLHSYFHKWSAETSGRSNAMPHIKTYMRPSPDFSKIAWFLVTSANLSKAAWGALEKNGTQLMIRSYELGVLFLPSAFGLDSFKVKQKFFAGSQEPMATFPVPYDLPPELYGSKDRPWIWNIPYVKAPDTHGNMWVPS
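Tdp1 1 nM final; 15 min RT w/ cpd; substrate 15 nM, 5 min; beads 10 ug/ml, 10 min; AlphaScreen read. Neg ctrl: no enzyme.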
Of the large screens only hits and unclear results are named; the others gave an inactive call. Compounds with a hit are over-represented: about 18% of the library has one in this group of screens. Unless noted, calls follow the shape of the dose curve; as a rule, active = well fitted curve in the direction sought with a large enough effect; inconclusive = small, poorly fitted or top-dose-only effect, or another doubt; inactive = no such curve, though single readings can be large; an effect the other way counts as inactive or inconclusive.

Cc1ccc(CNC(=O)c2ccc(CSc3nc4ccncc4n3Cc3ccc(C)cc3)cc2)cc1	TGFb SMAD3 inh inconclusive, DT40 TDP1 CPT 5.2µM, TDP1 cell noCPT 8.2µM (no result: IL1B secr inh)
Cc1oc2cc3oc(=O)c(CCC(=O)N4CCCCC4)c(C)c3cc2c1C	DT40 TDP1 CPT 12µM, TDP1 cell noCPT 23µM (no result: IL1B secr inh)
CCCCN1C(=O)/C(=C/C=C/c2ccco2)C(=O)NC1=S	none (no result: TDP1 block)
CC1=CC(=C2C(=O)NC(=S)NC2=O)C=C(C(F)(F)F)N1Cc1ccccc1	DT40 TDP1 CPT 1.6µM, TDP1 cell noCPT 1.6µM
O=C(Nc1cc[c]([Sb](=[O])([OH])[OH])cc1)c1ccccc1	TGFb SMAD3 inh inconclusive (no result: IL1B secr inh, TDP1 block)
CC1=CC(=C2C(=O)NC(=O)NC2=O)C=C(C(F)(F)F)N1Cc1ccccc1	DT40 TDP1 CPT inconclusive, TDP1 cell noCPT 18µM
O=C1NC(=O)N(c2ccccc2)C(=O)/C1=C\C=C\c1ccccc1	IL1B secr inh -98, TGFb SMAD3 inh 7.1µM, DT40 TDP1 CPT 2.1µM, TDP1 cell noCPT 2.6µM
CC(Cc1ccccc1)NCCn1cnc2c1c(=O)n(C)c(=O)n2C (stereo unspecified)	TDP1 cell noCPT inconclusive (no result: IL1B secr inh, TGFb SMAD3 inh, HepG2 viability, TDP1 block)
CC12NC(Cc3ccccc31)c1ccccc12 (stereo unspecified)	none (no result: IL1B secr inh, TGFb SMAD3 inh, DT40 TDP1 CPT, TDP1 cell noCPT, HepG2 viability)
CC1=Nc2cc(C(=O)N3CCC4(CC3)OCCO4)ccc2Sc2ccc(Cl)cc21	DT40 TDP1 CPT inconclusive, TDP1 cell noCPT inconclusive
COC(=O)C1=C(c2ccccc2)C[C@@H]2CC[C@H]1N2C(=O)NCC1CC1	DT40 TDP1 CPT inconclusive, TDP1 cell noCPT inconclusive (no result: TDP1 block)
CCCCC/C=C\C/C=C\CCCCCCCCCC(=O)NCCc1ccc(O)c(O)c1	none (no result: IL1B secr inh, TGFb SMAD3 inh, DT40 TDP1 CPT, TDP1 cell noCPT, HepG2 viability)
Cc1ccc(Cn2c(SCc3ccc(C(=O)NC4CCCC4)cc3)nc3ccncc32)cc1	TGFb SMAD3 inh inconclusive, DT40 TDP1 CPT inconclusive, TDP1 cell noCPT 16µM (no result: IL1B secr inh)
C[C@@H]1CC[C@@]2(OC1)O[C@H]1[C@@H](O)[C@H]3[C@@H]4CC[C@H]5C[C@@H](O[C@@H]6O[C@H](CO)[C@H](O[C@@H]7O[C@H](CO)[C@@H](O)[C@H](O[C@@H]8OC[C@@H](O)[C@H](O)[C@H]8O)[C@H]7O[C@@H]7O[C@H](CO)[C@@H](O)[C@H](O[C@@H]8O[C@H](CO)[C@@H](O)[C@H](O)[C@H]8O)[C@H]7O)[C@H](O)[C@H]6O)[C@H](O)C[C@]5(C)[C@H]4CC[C@]3(C)[C@H]1[C@@H]2C	none (no result: IL1B secr inh, TGFb SMAD3 inh, DT40 TDP1 CPT, TDP1 cell noCPT, HepG2 viability)
Cn1cccc1/C=C1/C(=O)NC(=S)N(Cc2ccc(F)cc2)C1=O	IL1B secr inh inconclusive, DT40 TDP1 CPT 3.7µM, TDP1 cell noCPT 2.6µM (no result: TDP1 block)
CC(C)c1ccc2c(c1)C(N1CCNCC1)Cc1ccc(F)cc1S2 (stereo unspecified)	IL1B secr inh -97, TGFb SMAD3 inh 18µM, DT40 TDP1 CPT inconclusive, TDP1 cell noCPT 26µM (no result: TDP1 block)
COc1nnc(-c2ccc(N3CCCCC3)c(NC(=O)c3ccccc3)c2)c2ccccc12	DT40 TDP1 CPT inconclusive, TDP1 cell noCPT 15µM (no result: IL1B secr inh)
CCc1ccc(N2C(=O)NC(=O)/C(=C\C=C\c3ccco3)C2=O)cc1	IL1B secr inh -96, TGFb SMAD3 inh inconclusive, DT40 TDP1 CPT 3.7µM, TDP1 cell noCPT 3.3µM
Cn1cccc1/C=C1/C(=O)NC(=O)N(Cc2ccccc2)C1=O	TGFb SMAD3 inh inconclusive, DT40 TDP1 CPT 4.6µM, TDP1 cell noCPT 2.3µM
COC(=O)C1=C(c2ccc(Cl)c(C(F)(F)F)c2)C[C@@H]2CC[C@H]1N2C(=O)NCC1CC1	TGFb SMAD3 inh inconclusive, DT40 TDP1 CPT 15µM, TDP1 cell noCPT 18µM
COC(=O)C1=C(c2cccc(C#N)c2)C[C@@H]2CC[C@H]1N2C(=O)NCc1cc(C)oc1C(F)(F)F	DT40 TDP1 CPT inconclusive, TDP1 cell noCPT inconclusive
CC(=O)OC1CC(OC2C(O)CC(OC3C(O)CC(OC4CCC5(C)C(CCC6C5CCC5(C)C(C7=CC(=O)OC7)C(O)CC65O)C4)OC3C)OC2C)OC(C)C1OC1OC(CO)C(O)C(O)C1O (stereo unspecified)	IL1B secr inh -80, TGFb SMAD3 inh 2µM, DT40 TDP1 CPT 1.5µM, TDP1 cell noCPT 1.8µM (no result: TDP1 block)
CCNC1(c2cccs2)CCCCC1=O (stereo unspecified)	none (no result: IL1B secr inh, TGFb SMAD3 inh, HepG2 viability, TDP1 block)
Cn1cccc1/C=C1/C(=O)NC(=O)N(Cc2ccc(F)cc2)C1=O	DT40 TDP1 CPT 12µM, TDP1 cell noCPT 9.2µM (no result: TDP1 block)
CC1=CC(=C2C(=O)NC(=S)NC2=O)C=C(C(F)(F)F)N1CCc1ccccc1	none (no result: IL1B secr inh, TGFb SMAD3 inh, DT40 TDP1 CPT, TDP1 cell noCPT, HepG2 viability)
N#Cc1cc(NC(=O)c2ccc(Cl)cc2)ccc1Sc1ccccc1	IL1B secr inh -61, TGFb SMAD3 inh inconclusive, DT40 TDP1 CPT 21µM, TDP1 cell noCPT 16µM (no result: TDP1 block)

Screens: PubChem, National Center for Advancing Translational Sciences (NCATS)
